# The other results are listed elsewhere or left out. Activity calls are given as the source filed them. No rule for the calls is given here.
# Molecular target: Adenosylmethionine-8-amino-7-oxononanoate aminotransferase (Mycobacterium tuberculosis (strain ATCC 25618 / H37Rv)) (UniProt P9WQ81)
# Test: inhibition of M. tuberculosis BioA aminotransferase – biochemical, plate reader, cherry-pick samples, set 03, dose response (AID 651679);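 also: top concentration of the dilution series was 10 µM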
# Settings: purified BioA enzyme
# Sequence of Adenosylmethionine-8-amino-7-oxononanoate aminotransferase (Mycobacterium tuberculosis (strain ATCC 25618 / H37Rv)) (P9WQ81 whole entry, looked up): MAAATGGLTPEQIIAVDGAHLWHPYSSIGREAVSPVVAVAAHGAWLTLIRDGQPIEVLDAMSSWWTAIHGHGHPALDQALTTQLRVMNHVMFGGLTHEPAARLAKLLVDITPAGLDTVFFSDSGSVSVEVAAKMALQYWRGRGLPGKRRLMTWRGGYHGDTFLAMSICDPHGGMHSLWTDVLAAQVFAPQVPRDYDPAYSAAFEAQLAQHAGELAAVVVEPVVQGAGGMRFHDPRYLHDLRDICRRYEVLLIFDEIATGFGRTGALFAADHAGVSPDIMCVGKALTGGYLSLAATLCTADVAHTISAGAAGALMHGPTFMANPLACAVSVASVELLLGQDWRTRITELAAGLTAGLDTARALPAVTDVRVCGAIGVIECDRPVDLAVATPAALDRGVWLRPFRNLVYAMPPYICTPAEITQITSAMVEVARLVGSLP
row,SMILES,max activity
1,Cc1c(OC(C)C(=O)NCC2CCC(C(=O)O)CC2)ccc2c1oc(=O)c1ccccc12 (stereo not drawn),-6.87% [at 0.3 µM] (inactive)
2,Cc1nc(=O)c(-c2ccccc2)c(C)n1-c1ccc(Br)cc1,-5.48% [at 0.08 µM] (inactive)
3,Cc1c2cnn(CC(=O)NCc3ccccn3)c(=O)c2c(C)n1Cc1ccc(Cl)cc1,-3.46% [at 10 µM] (inactive)
4,CS(=O)(=O)N1[C@H](C(=O)NCc2ccncc2)[C@@H](CO)[C@@H]2Cn3c(ccc(C4=CCCCC4)c3=O)[C@@H]21,4.42% (inactive)
5,CCCOc1ccc2c3c(c(=O)oc2c1OCCC)CCC3,12.3% [at 1.2 µM] (inactive)
6,Cn1c(=O)c2c(nc(OCc3cccnc3)n2Cc2ccccc2)n(C)c1=O,-7.11% [at 0.3 µM] (inactive)
7,COCCNC(=O)C[C@H]1CC[C@@H]2[C@H](COc3ccc(NC(=O)Nc4cccc(F)c4)cc3C(=O)N2C)O1,9.1% (inactive)
8,O=C(c1ccncc1)N1CC[C@@H]2[C@H]1c1cc(Br)ccc1N[C@@H]2CO,-4.43% (inactive)
9,CCC(CO)Oc1cc(NC(=O)c2cccc(F)c2)c2ncn(C(C)C)c2c1 (stereo not drawn),-8.92% (inactive)
10,CC(=O)CSc1nnc(CSc2ncccn2)n1C1CCCCC1,4.14% (inactive)
11,O=c1[nH]c(N2CCN(Cc3ccc4c(c3)OCO4)CC2)nc2c1CCCC2,-3.93% [at 5 µM] (inactive)
12,COc1cc(-c2n[nH]c(=S)n2Cc2ccccc2)cc(OC)c1OC,-6.94% [at 0.6 µM] (inactive)
13,CC(=O)O[C@]1(C(C)=O)CC[C@H]2[C@@H]3C=C(C)C4=CC(=O)CC[C@]4(C)[C@H]3CC[C@@]21C,-6.47% [at 0.6 µM] (inactive)

# Source: PubChem BioAssay AID651679 (Broad Institute, 2012)
